Bioassay records: PubChem, several laboratories
A1 inh: inhibitors of the anti-apoptotic protein A1, read as caspase activation; MEF A1-2A-BIM cells, Caspase-Glo 3/7 luminescence, 3 h; percent of clofoctol response, vehicle zero; caspase activation, % (test concentration not listed); actives 0.066% (n = 330,000); AID 2462;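 active = over half of replicate activation scores above 10%, or exactly half above 10 with the replicate mean above 10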
VLA-4 inh: inhibition in a human VLA-4 binding assay | inhibition, % (about 7 µM as worked out from the volumes in the protocol) | actives 0.2% (n = 330,000) | P13612 | VLA-4 expressing cells, ligand binding flow cytometry; in the data active = inhibition above about 50%
Target sequence (P13612 whole entry, looked up): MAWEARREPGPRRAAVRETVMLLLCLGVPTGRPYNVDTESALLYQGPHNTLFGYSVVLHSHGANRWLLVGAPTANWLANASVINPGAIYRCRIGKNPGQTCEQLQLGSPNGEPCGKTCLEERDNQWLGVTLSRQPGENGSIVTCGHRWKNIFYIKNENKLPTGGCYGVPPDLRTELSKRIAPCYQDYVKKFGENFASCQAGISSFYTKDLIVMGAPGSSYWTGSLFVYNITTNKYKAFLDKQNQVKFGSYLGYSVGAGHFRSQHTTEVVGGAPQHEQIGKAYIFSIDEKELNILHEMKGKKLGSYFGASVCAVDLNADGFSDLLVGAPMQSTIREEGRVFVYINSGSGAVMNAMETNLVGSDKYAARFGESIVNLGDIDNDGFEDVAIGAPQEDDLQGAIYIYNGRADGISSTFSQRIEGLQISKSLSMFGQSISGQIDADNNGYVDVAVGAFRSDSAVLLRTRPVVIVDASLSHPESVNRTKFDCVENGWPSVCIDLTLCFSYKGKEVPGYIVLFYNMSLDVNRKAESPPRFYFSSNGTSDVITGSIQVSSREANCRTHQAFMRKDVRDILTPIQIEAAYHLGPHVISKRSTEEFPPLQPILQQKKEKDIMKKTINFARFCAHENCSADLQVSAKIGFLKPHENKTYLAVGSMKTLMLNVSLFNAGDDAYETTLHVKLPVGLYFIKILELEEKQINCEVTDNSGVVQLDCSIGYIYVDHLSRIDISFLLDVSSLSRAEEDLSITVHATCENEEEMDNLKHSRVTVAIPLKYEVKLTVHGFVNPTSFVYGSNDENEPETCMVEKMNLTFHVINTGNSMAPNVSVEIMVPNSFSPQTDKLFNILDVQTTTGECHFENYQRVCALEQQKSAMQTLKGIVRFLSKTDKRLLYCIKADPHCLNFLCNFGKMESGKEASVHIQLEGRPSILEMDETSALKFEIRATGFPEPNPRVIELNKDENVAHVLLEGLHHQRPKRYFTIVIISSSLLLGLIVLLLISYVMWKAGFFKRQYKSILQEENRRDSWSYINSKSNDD
ALR inh: human ALR oxidase inhibition via reduced H2O2; P55789; purified ALR, DTT oxidation, H2O2 HRP-luminol luminescence; inhibition, % (test concentration not listed); actives 3.8% (n = 290,000);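 active = mean replicate inhibition above about 79%, with every replicate also reaching it, limit read from the data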
Mot1-301 SUMO: inhibitors of SUMOylation pathway: yeast Mot1-301 growth rescue | actives 1% (n = 320,000) | S. cerevisiae Mot1-301 growth rescue, ATP luminescence, 38.5C; percent above DMSO median, 100 means doubled | growth rescue, % at 18.8 µM;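 active = every valid replicate shows activation above 250% relative to neutral control wells; inactive = the rest, any valid replicate at or below 250%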;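 note: OY570 slx delta 5 strain wells were the positive control but not used for scaling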
Efflux pump mplx: inhibitors of Candida antifungal efflux pumps expressed in yeast | S. cerevisiae Candida pump triplex, Nile Red efflux | inhibition, % at 10 µM | actives 0.44% (n = 330,000) | AID 485275;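 active = plate passing quality check with inhibition over a set limit, or well fluorescence over plate mean plus 4 SD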;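 note: Nile Red retained in pooled yeast measured as flow cytometry median fluorescence; 0% = buffer negative control and 100% = Enniatin B positive control; higher means more Nile Red kept so more efflux inhibition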
AHR act: activates the human aryl hydrocarbon receptor | AHR-responsive luciferase reporter cells, luminescence | activation, % at 5 µM | P35869 | AID 2796 | actives 2.5% (n = 320,000); in the data active = activation above about 47%;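 note: 0% = vehicle wells and 100% = reference agonist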
Active calls of the source: *; i = inactive; . = no result shown. This is a sample that favours compounds with a hit; in the whole collection about 7.2% have one here.

SMILES	A1 inh	VLA-4 inh	ALR inh	Mot1-301 SUMO	Efflux pump mplx	AHR act
O=C1CN(S(=O)(=O)c2ccc(Cl)cc2C(F)(F)F)CCN1	1.3	-1.7	-2.3	-2.4	-0.3	2.4
CN1CCN(C(=O)c2cnn(-c3ccccc3)c2NC(=O)c2ccccc2Br)CC1	0.0	15.0	14.2	331.4*	-0.1	0.4
CC(=O)n1cc([C@@H]2C=C(C(=O)Nc3ccccc3)O[C@H](OCCCCO)C2)c2ccccc21	1.1	7.0	-2.3	-16.0	0.0	56.5*
O=C(NC(Cc1ccccc1)C(=O)O)/C(=C/c1cccc([N+](=O)[O-])c1)NC(=O)c1cccc(Br)c1 (stereo not given)	0.0	12.8	98.0*	-17.0	-0.1	2.7
COc1cc(C)ccc1OCC(=O)OCC(=O)NCC1CCCCC1	-1.2	1.6	-3.8	-12.0	0.2	0.2
Cc1cccc(C)c1NC(=O)COc1cccc(/C=N/NC(=O)C(=O)NCc2ccccc2)c1	0.1	16.7	-16.6	.	0.1	1.0
O=C(Nc1ccc(S(=O)(=O)NC2CCCC2)cc1)c1cnccn1	0.4	9.7	-1.6	138.5	-0.1	0.6
COc1cc(OC)nc(/N=C/NO)n1	0.9	5.7	-3.5	-11.0	-0.1	-2.9
CCCCOc1ccc(CSC2=NCCN2)cc1[N+](=O)[O-]	0.5	-10.3	99.7*	139.0	0.1	1.9
CNc1nc2c(c(=O)[nH]c(=O)n2C)n1CCCc1ccccc1	1.2	4.3	8.4	3.8	0.0	5.6
CC1CCCN(c2ccc(N)cc2C(N)=O)C1 (stereo not given)	0.2	4.5	98.3*	276.8	0.1	1.0
COc1ccc(-c2nc(CSCC(=O)N3CCc4ccccc4C3)c(C)o2)cc1OC	-0.3	1.6	98.5*	52.1	0.0	1.0
COCCN1CC(CNC(=O)c2cc(COc3ccc(C)c(C)c3)on2)CC1=O (stereo not given)	-0.5	1.9	-2.2	-0.5	0.1	-1.2
CCc1nnc(NS(=O)(=O)c2ccc(NC(=O)c3cccc([N+](=O)[O-])c3)cc2)s1	-0.3	-3.5	2.7	-5.3	0.0	2.8
O=C(NC1CC1)c1sccc1-n1cccc1	0.3	-0.6	99.6*	-7.0	-0.1	-1.1
Cc1ccc(-n2nc(C)cc2Nc2ncc(Cl)cc2Cl)cc1	-0.5	-2.0	1.5	-6.9	-0.2	44.3
O=C(NCc1ccco1)c1ccccc1NS(=O)(=O)c1ccc(Cl)s1	-1.0	-8.4	95.0*	2.9	-0.2	0.3
CCCC(=O)Nc1nc2ccc(NC(=O)c3ccc(Br)o3)cc2s1	-0.2	-3.1	-11.4	-2.5	-0.1	44.5
O=C(Nc1ccnn1C1CCN(CCCc2ccccc2)CC1)c1ccccc1Cl	1.1	32.0	-1.3	1.3	0.1	0.2
OCCC1CN(Cc2ccc3nsnc3c2)CCN1CCc1ccccc1 (stereo not given)	0.4	3.9	-2.7	21.7	-0.1	1.8
COc1cc2c(cc1OC)C(c1ccc(C(F)(F)F)cc1)CC(=O)N2 (stereo not given)	0.4	25.2	1.5	-8.1	-0.2	54.2*
O=C(NCCN1CCOCC1)c1ccccc1N1C(=O)[C@@H]2Cc3c([nH]c4ccccc34)C(c3ccccc3)N2C1=O (stereo not given in full)	-0.7	-13.6	99.2*	17.4	-0.1	17.0
Nc1c(O)ccc2c1C(=O)c1ccccc1C2=O	-6.3	-24.9	98.7*	-11.4	0.1	9.4
CCN1CCN(CCCNC(=O)c2ccc3c(c2)N(Cc2ccc(C)cc2)CCS3)CC1	1.2	9.4	99.3*	-14.2	0.0	-1.2
O=C(c1cccnc1)N1CCN(S(=O)(=O)c2cccc(Cl)c2)CC1	1.7	23.0	-15.9	-20.2	-0.5	.
CC(C)(C)c1ccc(NC(=S)NCCc2ccccn2)cc1	0.3	-9.0	97.9*	12.3	-0.1	16.0
CCc1nc(SCC(=O)c2ccc(C)c(C)c2)n[nH]1	2.4	40.4	93.1*	3.2	-0.1	-0.8
C=CCn1c(-c2ccc([N+](=O)[O-])cc2)n[nH]c1=S	-0.5	11.4	17.1	51.7	0.5	1.3
O=C(NCCc1ccccc1F)C1CCC(=O)N(Cc2ccc(Cl)cc2)C1 (stereo not given)	.	1.8	-14.6	.	0.3	-0.3
NC(=O)C1CN(S(=O)(=O)c2ccc(Cl)cc2F)c2ccccc2O1 (stereo not given)	-0.6	-2.5	-3.0	3.6	0.0	27.5
